Where “and” joins values, the source holds several entries; their conditions need not be identical. Identical values can stand only once. Calls of active or inactive are those of the source. Unless noted, the call rests on the fitted dose curve; in most records, active means well fitted curve in the direction sought with a large enough effect in the repeat runs; inconclusive means weak or mixed curves; inactive means no such curve, though single readings can be large; an effect the other way counts as inactive or inconclusive.

The values that follow come from PubChem BioAssay (Tox21).

A short description of assay [1]: qHTS assay to identify small molecule antagonists of the thyroid receptor (TR) signaling pathway (AID 743065). Further: nearly all actives have a fitted effect of over 55% in size. Further: potency means the concentration at half of the fitted maximal effect. Summed up: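 GH3.TRE-Luc rat pituitary cells (two TREs driving luciferase) were dosed with compound, then stimulated with 1 nM T3 (final) for 23.5 h at 37 C. ONE-Glo luminescence was the read-out, with CellTiter-Fluor fluorescence as the cytotoxicity counter-screen.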

Assay [2] concerns thyroid hormone receptor (rat, GH3 cells). As to the kind of experiment: qHTS assay to identify small molecule agonists of the thyroid receptor (TR) signaling pathway (AID 743066; calls by dose curve; further: potency means the concentration at half of the fitted maximal effect). (In general: Quantitative high-throughput screening tests each substance at several concentrations.)
The target of assay [3] is Estrogen receptor (Homo sapiens) (UniProt P03372). Briefly: qHTS assay to identify small molecule antagonists of the estrogen receptor alpha (ER-alpha) signaling pathway (AID 743069; active means well fitted curve in the direction sought with a large enough effect in the signal ratio in the repeat runs, not every such curve was filed as active; inconclusive means weak or mixed curves, or effect the other way; inactive means no such curve, though single readings can be large or run the other way; the % refers to the signal ratio; further: potency means the concentration at half of the fitted maximal effect). Summed up: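 Reporter cells (ER-alpha-bla, HEK293 background) are conditioned overnight in stripped-serum medium (2% charcoal-stripped FBS). Compound and 17beta-estradiol exposure runs 18 hr at 37C, 5% CO2.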
Sequence of Estrogen receptor (Homo sapiens) (P03372 whole entry, looked up): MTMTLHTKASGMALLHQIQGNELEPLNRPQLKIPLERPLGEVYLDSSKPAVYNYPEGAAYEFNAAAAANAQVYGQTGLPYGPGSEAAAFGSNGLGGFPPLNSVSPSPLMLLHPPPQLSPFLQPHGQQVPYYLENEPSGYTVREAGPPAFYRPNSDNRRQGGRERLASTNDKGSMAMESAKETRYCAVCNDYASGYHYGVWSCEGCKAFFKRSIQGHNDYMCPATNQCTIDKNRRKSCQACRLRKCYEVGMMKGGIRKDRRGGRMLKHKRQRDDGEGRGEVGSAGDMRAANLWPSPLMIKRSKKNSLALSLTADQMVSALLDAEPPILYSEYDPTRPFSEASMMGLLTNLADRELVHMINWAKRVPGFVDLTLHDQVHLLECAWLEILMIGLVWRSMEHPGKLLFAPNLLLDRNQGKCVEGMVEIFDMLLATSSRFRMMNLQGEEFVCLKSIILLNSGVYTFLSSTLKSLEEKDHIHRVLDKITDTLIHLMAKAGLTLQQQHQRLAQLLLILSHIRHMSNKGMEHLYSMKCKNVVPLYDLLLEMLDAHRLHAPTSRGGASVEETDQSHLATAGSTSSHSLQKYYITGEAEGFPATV

Assay [4] is described as follows: qHTS assay to identify small molecule antagonists of the estrogen receptor alpha (ER-alpha) signaling pathway - cell viability counter screen (AID 743074; calls by dose curve;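 further: HEK293 cells carrying ER-alpha-UAS-bla reporter stimulated with 17beta-estradiol; nearly all actives have a fitted effect of over 45% in size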; further: potency means the concentration at half of the fitted maximal effect).
In assay [5] the target is Estrogen receptor (Homo sapiens) (UniProt P03372). As to the kind of experiment: qHTS assay to identify small molecule agonists of the estrogen receptor alpha (ER-alpha) signaling pathway (AID 743075; calls by dose curve;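 further: HEK293 GripTite cells with ER-alpha and UAS-driven beta-lactamase reporter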).
Assay [6] has the same target. As to the kind of experiment: qHTS assay to identify small molecule agonists of the estrogen receptor alpha (ER-alpha) signaling pathway using the BG1 cell line (AID 743079). Further: nearly all actives have a fitted effect of over 20% in size. Further: potency means the concentration at half of the fitted maximal effect. Particulars: BG1Luc4E2 cells, ERE-luciferase agonist, 22 h; activation: at 70.3 µM (top of the series).
A short description of assay [7]: qHTS assay to identify small molecule antagonists of the estrogen receptor alpha (ER-alpha) signaling pathway using the BG1 cell line (AID 743080; calls by dose curve;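 further: BG1 cells stimulated with 17beta-estradiol alongside compound; nearly all actives have a fitted effect of over 25% in size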; further: potency means the concentration at half of the fitted maximal effect). A digest of the protocol:
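Quantitative HTS on the Tox21 10K library: BG1 cells with endogenous ER-alpha and ERE-luciferase reporter, 17beta-estradiol stimulation, 21.5 h compound exposure, luminescence endpoint with parallel fluorescence cytotoxicity counter-read.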

The target of a further assay is Aromatase (Homo sapiens) (UniProt P11511). As to the kind of experiment: qHTS assay to identify aromatase inhibitors (AID 743083). Further: nearly all actives have a fitted effect of over 55% in size. Further: potency means the concentration at half of the fitted maximal effect.
Sequence of Aromatase (Homo sapiens) (P11511 whole entry, looked up): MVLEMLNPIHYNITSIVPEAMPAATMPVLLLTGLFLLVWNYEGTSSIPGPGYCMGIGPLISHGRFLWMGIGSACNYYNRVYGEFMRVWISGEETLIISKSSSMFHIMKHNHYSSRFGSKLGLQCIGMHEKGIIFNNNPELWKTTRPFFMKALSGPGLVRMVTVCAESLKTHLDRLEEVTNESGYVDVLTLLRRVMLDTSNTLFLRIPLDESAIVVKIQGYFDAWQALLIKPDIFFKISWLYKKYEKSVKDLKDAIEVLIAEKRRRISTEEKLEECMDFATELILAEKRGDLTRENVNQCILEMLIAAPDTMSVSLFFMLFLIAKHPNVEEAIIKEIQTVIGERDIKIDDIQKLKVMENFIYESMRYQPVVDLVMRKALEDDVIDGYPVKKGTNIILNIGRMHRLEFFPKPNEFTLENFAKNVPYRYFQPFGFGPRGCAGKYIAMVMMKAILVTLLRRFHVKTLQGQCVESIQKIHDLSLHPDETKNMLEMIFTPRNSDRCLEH
Assay [8] has as its target Aryl hydrocarbon receptor (Homo sapiens) (UniProt P35869). Briefly: qHTS assay to identify small molecule that activate the aryl hydrocarbon receptor (AhR) signaling pathway (AID 743085). Further: nearly all actives have a fitted effect of over 15% in size. Further: potency means the concentration at half of the fitted maximal effect.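 On activation: HG2L7.5c1 human HepG2 liver cells with stably integrated DRE-driven firefly reporter.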 Summed up:
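HepG2 cells stably carrying a 20-DRE firefly luciferase reporter (HG2L7.5c1) treated with compound for 24 hr at 37C. Luciferase read by ONE-Glo luminescence, with CellTiter-Fluor viability read first.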

The nature of assay [9]: qHTS assay to identify small molecule antagonists of the peroxisome proliferator-activated receptor gamma (PPARg) signaling pathway - cell viability counter screen (AID 743194). Further: nearly all actives have a fitted effect of over 55% in size. Further: potency means the concentration at half of the fitted maximal effect. The note with it: Potency: co-treated with 50 nM rosiglitazone unless noted. Summed up: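 Cytotoxicity counter screen in PPARg-bla HEK293H cells, same wells as reporter assay. Compounds plus 50 nM rosiglitazone (final) for 17 h at 37 C, then viability read by CellTiter-Glo luminescence.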

Assay [10] is described as follows: qHTS assay for small molecule agonists of the antioxidant response element (ARE) signaling pathway (AID 743202; active means well fitted activation curve with a large enough effect in the signal ratio in the repeat runs, not every such curve was filed as active; inconclusive means weak or mixed curves, or effect the other way; inactive means no such curve, though single readings can be large or run the other way; the % refers to the signal ratio; further: potency means the concentration at half of the fitted maximal effect). Summed up:
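Agonist mode reporter screen: HepG2 cells with ARE-controlled beta-lactamase are incubated with test compounds for 16 h at 37 C, and beta-lactamase activity is measured as fluorescence of cleaved B/G FRET substrate.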

Assay [11] in a line: qHTS assay for small molecule activators of the heat shock response signaling pathway - cell viability counter screen (AID 743209). Further: nearly all actives have a fitted effect of over 50% in size. Further: potency means the concentration at half of the fitted maximal effect. Summed up: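 Counter screen for cytotoxicity in HeLa HSE-bla reporter cells. Treatment was 5 h at 37 C; viability was detected by luminescent ATP assay (CellTiter-Glo) in the same wells as the beta-lactamase read.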
Assay [12] can be described thus: qHTS assay for small molecule activators of the heat shock response signaling pathway (AID 743210; active means well fitted activation curve with a large enough effect in the signal ratio in the repeat runs, with a control signal flat, not every such curve was filed as active; inconclusive means weak or mixed curves; the % refers to the signal ratio; further: potency means the concentration at half of the fitted maximal effect;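 on activation: HeLa cells with beta-lactamase reporter driven by heat shock elements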). A digest of the protocol: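 Quantitative high-throughput format using an engineered HeLa line in which heat shock response elements drive beta-lactamase; after 5 h with compound, cells received a B/G FRET substrate and fluorescence was read.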
A short description of assay [13]: qHTS assay to identify small molecule antagonists of the thyroid receptor (TR) signaling pathway - cell viability counter screen (AID 743064). Further: nearly all actives have a fitted effect of over 50% in size. Further: potency means the concentration at half of the fitted maximal effect. A digest of the protocol:
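GH3.TRE-Luc rat pituitary cells dosed after 4 hr plating, co-stimulated with T3 at 1 nM final, incubated 23.5 h at 37 C. Viability measured in the same wells by CellTiter-Fluor fluorescence after 30 min further at 37 C.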

Assay [14] is described as follows: qHTS assay to identify small molecule antagonists of the estrogen receptor alpha (ER-alpha) signaling pathway using the BG1 cell line - cell viability counter screen (AID 743081).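 Further: compound given together with 17beta-estradiol as the ER stimulus; nearly all actives have a fitted effect of over 45% in size.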 Further: potency means the concentration at half of the fitted maximal effect.
Assay [15] is described as follows: qHTS assay to identify aromatase inhibitors - cell viability counter screen (AID 743084).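 Further: cells stimulated with testosterone during compound exposure; nearly all actives have a fitted effect of over 55% in size.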 Further: potency means the concentration at half of the fitted maximal effect.
Assay [16] is described as follows: qHTS assay for small molecule agonists of the antioxidant response element (ARE) signaling pathway - cell viability counter screen (AID 743203; calls by dose curve; further: nearly all actives have a fitted effect of over 55% in size; further: potency means the concentration at half of the fitted maximal effect). A digest of the protocol: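 Compounds in DMSO were pinned onto ARE-bla HepG2 cells plated 5 hrs earlier at 2,000 cells/well. Sixteen hours later at 37C/5% CO2, CellTiter-Glo was added and luminescence measured after 30 min at room temperature.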

Assay [17] is described as follows: qHTS assay to identify small molecule that activate the aryl hydrocarbon receptor (AhR) signaling pathway - cell viability counter screen (AID 743086). Further: nearly all actives have a fitted effect of over 45% in size. Further: potency means the concentration at half of the fitted maximal effect. A digest of the protocol: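 HepG2-AhR-luc (HG2L7.5c1) cells, 4000/well, treated 24 h at 37 C with compound; viability measured as CellTiter-Fluor fluorescence after 30 min in the same wells as the luciferase read.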

In assay [18] the target is Peroxisome proliferator-activated receptor gamma (Homo sapiens) (UniProt P37231). Briefly: qHTS assay to identify small molecule agonists of the peroxisome proliferator-activated receptor gamma (PPARg) signaling pathway (AID 743094; active means well fitted activation curve with a large enough effect in the signal ratio in the repeat runs, not every such curve was filed as active; inconclusive means weak or mixed curves, or effect the other way; inactive means no such curve, though single readings can be large or run the other way; the % refers to the signal ratio; further: potency means the concentration at half of the fitted maximal effect). Summed up: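 Following 5 h plating at 37C, PPARg-bla HEK293H cells receive compound or DMSO for 17 h; fluorescence intensity is recorded after LiveBLAzer B/G loading for 1 h at room temperature.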
Sequence of Peroxisome proliferator-activated receptor gamma (Homo sapiens) (P37231 whole entry, looked up): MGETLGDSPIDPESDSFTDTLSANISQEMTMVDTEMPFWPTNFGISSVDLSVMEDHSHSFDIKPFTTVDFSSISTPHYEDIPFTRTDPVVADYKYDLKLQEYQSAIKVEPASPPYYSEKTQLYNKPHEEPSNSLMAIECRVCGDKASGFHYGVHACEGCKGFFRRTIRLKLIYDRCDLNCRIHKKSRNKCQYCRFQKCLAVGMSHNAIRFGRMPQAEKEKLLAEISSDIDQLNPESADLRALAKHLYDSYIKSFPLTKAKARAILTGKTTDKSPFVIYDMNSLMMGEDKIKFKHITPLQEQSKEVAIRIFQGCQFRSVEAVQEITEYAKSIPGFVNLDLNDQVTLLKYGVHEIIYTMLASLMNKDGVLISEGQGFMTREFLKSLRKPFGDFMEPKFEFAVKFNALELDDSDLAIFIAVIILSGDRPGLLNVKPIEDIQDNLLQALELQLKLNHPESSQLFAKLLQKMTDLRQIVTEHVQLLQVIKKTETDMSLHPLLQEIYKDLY

Sequence of Aryl hydrocarbon receptor (Homo sapiens) (P35869 whole entry, looked up): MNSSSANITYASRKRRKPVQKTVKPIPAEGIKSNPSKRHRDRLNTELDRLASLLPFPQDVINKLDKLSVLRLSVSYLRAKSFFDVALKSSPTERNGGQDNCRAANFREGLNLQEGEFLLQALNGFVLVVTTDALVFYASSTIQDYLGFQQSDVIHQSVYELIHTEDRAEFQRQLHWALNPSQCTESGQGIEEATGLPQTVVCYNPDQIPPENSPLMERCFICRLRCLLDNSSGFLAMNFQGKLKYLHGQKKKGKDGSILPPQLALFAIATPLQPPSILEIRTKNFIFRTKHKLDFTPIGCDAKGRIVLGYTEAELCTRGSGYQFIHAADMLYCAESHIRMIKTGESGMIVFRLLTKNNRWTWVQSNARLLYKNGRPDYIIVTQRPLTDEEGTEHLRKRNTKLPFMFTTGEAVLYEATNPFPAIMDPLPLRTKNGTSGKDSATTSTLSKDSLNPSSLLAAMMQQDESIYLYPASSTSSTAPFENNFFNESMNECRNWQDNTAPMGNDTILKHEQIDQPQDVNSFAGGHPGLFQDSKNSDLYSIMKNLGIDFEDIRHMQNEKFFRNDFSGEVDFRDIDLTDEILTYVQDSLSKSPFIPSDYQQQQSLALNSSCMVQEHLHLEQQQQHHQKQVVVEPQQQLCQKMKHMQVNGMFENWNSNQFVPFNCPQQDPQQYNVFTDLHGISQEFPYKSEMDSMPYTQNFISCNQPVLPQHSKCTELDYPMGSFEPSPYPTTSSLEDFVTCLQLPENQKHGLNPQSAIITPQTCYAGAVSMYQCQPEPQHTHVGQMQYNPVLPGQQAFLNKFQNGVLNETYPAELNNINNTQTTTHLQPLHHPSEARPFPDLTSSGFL

Turning to `c1ccc(N=NNc2ccccc2)cc1`, the Potency entry (in [1]; in assay [2]; in assay [4]; in assay [5]; with Aromatase (Homo sapiens); in assay [9]) was “inactive” in each case. Moreover, the Potency entry in assay [11] and in [12] was “inactive” each time. In addition, the Potency in assay [3] was 21.9 µM [inhibitor] (active); in assay [6], 14.2 µM (active) and 54.5 µM (active); in [7] it was 68.6 µM (active); in assay [8], 10 µM (active) and 34.4 µM (active); in assay [10], 9.69 µM (active).
For `CSC(=O)c1c(C(F)F)nc(C(F)(F)F)c(C(=O)SC)c1CC(C)C`, the Potency is 54.2 µM (active) in [13] and 68.2 µM (active) with Aromatase (Homo sapiens). Also, the Potency entry in [4], in [5], in assay [6], in assay [7], in assay [14] and in assay [15] was “inactive” throughout. The Potency result in assay [9], in assay [10], in [11] and in assay [12] was “inactive” in each case.
With `CN1CCc2cc3c(cc2C1O)OCO3` (stereo not drawn), the Potency entry (in assay [1]; in assay [2]; in assay [4]; with Aromatase (Homo sapiens); in [8]; in assay [9]) was “inactive” each time. For the same molecule, the Potency result in assay [16] and in [11] was “inactive” each time. In addition, the Potency in assay [12] was 39.1 µM (active).
On to `CCc1cccc(C)c1N(C(=O)CCl)[C@@H](C)COC`, for which the Potency entry in [13], in assay [4], in assay [14], in assay [15], in assay [8] and in assay [17] was “inactive” each time. Further, the Potency entry in [9], in assay [16], in assay [11] and in assay [12] was “inactive” in each case. The Potency in assay [10] was 9.69 µM (active).
As to `CC(=O)[O][Sn]([c]1ccccc1)([c]1ccccc1)[c]1ccccc1`, the Potency is 0.172 µM (active) in [13]; 0.195 µM (active) in assay [4]; 3.86 µM (active) in assay [14]; 0.344 µM (active) in assay [15]; 0.77 µM (active) in [17]; 0.138 µM (active) in [9]. Besides, the Potency in [16] is 0.0344 µM (active); in [11], 15.5 µM (active). The Potency entry in assay [8] is “inactive”.
Regarding `c1ccc(Nc2ccc(Nc3ccccc3)cc2)cc1`, the Potency in assay [1] is 9.65 µM (active); in [3] it was 1.73 µM [inconclusive] (active); in assay [6], 6.09 µM (active); in assay [16], 60.9 µM (active); in assay [11], 24.4 µM (active). Further, the Potency entry (in assay [2]; in [4]; in [14]; with Aromatase (Homo sapiens); in assay [17]) was “inactive” throughout.
In the case of `COC(=O)c1cc(Oc2ccc(Cl)cc2Cl)ccc1[N+](=O)[O-]`, the Potency in assay [1] was 61.1 µM (active). Further, the Potency result in [2], in assay [4], in assay [14], in assay [15], in [8] and in assay [17] was “inactive” throughout. Besides, the Potency entry in assay [9], in [10], in [16], in assay [11] and in assay [12] was “inactive” throughout.
Turning to `c1csc(-c2ccc(-c3cccs3)s2)c1`, the Potency result (in [1]; in assay [14]; with Aromatase (Homo sapiens); in [15]; in assay [17]; in [9]) was “inactive” each time. The Potency entry in [16] and in [11] was “inactive” each time. The Potency in assay [2] was 61.1 µM (active); in assay [6], 27.3 µM (active); in assay [8], 24.3 µM (active); in assay [18], 21.9 µM (active); in assay [10], 2.73 µM (active).
For `CN1C(=O)[C@@H](NC(=O)c2cc3ccccc3[nH]2)N=C(c2ccccc2)c2ccccc21`, the Potency in assay [1] is 5.96 µM (active). The Potency entry in [2], in [4], in assay [14], in [17], in [16] and in assay [11] was “inactive” each time.
For the molecule `CN=C=O`, the Potency result (in assay [1]; in assay [2]; in [4]; in assay [14]; with Aromatase (Homo sapiens); in assay [15]) was “inactive” throughout. The Potency entry in assay [8], in assay [17], in assay [9], in assay [10], in assay [16] and in assay [11] was “inactive” in each case.
